Source: PubChem BioAssay (The Scripps Research Institute Molecular Screening Center)
Compounds with a hit are over-represented: about 3.4% of the library has one in this group of screens.
MITF primary = inhibitors of human MITF | inhibition, % at 2.6 µM | AlphaScreen MITF homodimerization, bead proximity signal | O75030 | 650,000 compounds, 0.91% hits | AID 1259374; in the data active = inhibition above about 50%
GPR151 ag = activates the human receptor GPR151; Q8TDV0; PathHunter beta-arrestin GPR151 cells, luminescence; activation, % at 11.2 µM; 650,000 compounds, 1% hits; AID 1508602; in the data active = activation above about 4.9%
Target sequence (Q8TDV0 whole entry, looked up): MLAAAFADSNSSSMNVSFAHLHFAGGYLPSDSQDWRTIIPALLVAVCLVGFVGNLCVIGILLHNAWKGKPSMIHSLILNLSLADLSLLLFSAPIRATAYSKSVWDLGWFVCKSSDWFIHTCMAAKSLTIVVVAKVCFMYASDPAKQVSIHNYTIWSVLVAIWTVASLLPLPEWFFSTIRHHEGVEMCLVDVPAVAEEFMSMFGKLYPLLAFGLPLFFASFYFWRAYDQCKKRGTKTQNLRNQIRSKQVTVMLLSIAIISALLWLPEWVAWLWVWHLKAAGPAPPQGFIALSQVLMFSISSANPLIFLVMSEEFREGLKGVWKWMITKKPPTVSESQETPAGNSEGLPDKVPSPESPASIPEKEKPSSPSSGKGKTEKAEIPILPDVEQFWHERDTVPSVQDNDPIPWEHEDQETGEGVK
TEAD-YAP inh = TEAD-YAP interaction inhibition; HEK-TIYL cells, TEAD-Gal4/YAP UAS-luciferase luminescence; inhibition, % at 9.12 µM; 640,000 compounds, 1.4% hits; AID 1259422; in the data active = inhibition above about 32%
FBW7 activator = activators of human E3 ligase FBW7 | Q969H0 | AlphaScreen FBW7–phospho-cyclin E peptide binding, activator screen | normalized activity (activation), % at 26.1 µM | 650,000 compounds, 0.13% hits | AID 1259310; in the data active = normalized activity above about 1.9%;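 note: purified mutant Fbw7 with reduced substrate affinity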
GPR151 confirm = confirmation of human GPR151 activators; shares compounds with GPR151 ag; GPR151 PathHunter beta-arrestin cells, luminescence, 90 min; % of EA-reagent control over plate median; activation, % at 11.2 µM; 6,700 tested, under 10 active; AID 1508609;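 active = mean percent activation across replicates above the confirmation screen cutoff of 4.91%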
GPR119 counter = activates human GPR119 in a GPR151 counter-screen. 6,700 compounds, 0.3% hits. shares compounds with GPR151 ag. GPR119 PathHunter beta-arrestin cells, luminescence, 90 min; 0 = compound-well median, 100 = enzyme-acceptor control. AID 1508611. activation, % at 11.2 µM;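 active = mean percent activation in the counterscreen above 29.09%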;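 note: counterscreen on off-target GPR119 to flag nonselective hits from the GPR151 activator screen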
Hits are given with their value; i = inactive; nt = not tested or not shown; ! = not active in a repeat.

SMILES	MITF primary	GPR151 ag	TEAD-YAP inh	FBW7 activator	GPR151 confirm	GPR119 counter
Cc1nn(C)c(C)c1-c1ncc(C(=O)Nc2ccccc2)s1	i	5.7	i	i	i	i
CCc1nc(SCc2cccnc2)c2c(=O)n(C)c(=O)n(C)c2n1	i	8.2	i	i	i	i
CCOC(=O)N1CCC(NCCCOC)CC1	i	i	i	i	nt	nt
COc1ccccc1-n1c(SCC(=O)Nc2cccc(C)c2)nnc1-c1ccncc1	i	i	i	i	nt	nt
CCN(C(=O)COC(=O)/C(C#N)=C/c1ccc2c(c1)OCO2)c1cccc2ccccc12	i	i	i	i	nt	nt
C=CCOC(=O)C1=C(C)N2CCSC2=C(C#N)C1c1ccco1 (stereo not given)	i	5.1	i	i	i	i
CCCNC(=O)c1cccc(Nc2ccnn2C)n1	i	i	i	i	nt	nt
CC1CCCN(S(=O)(=O)c2cccs2)C1 (stereo not given)	i	10	i	i	i	i
CC(=O)Nc1nnc(SCc2cc(=O)c(OC(=O)c3ccccc3Cl)co2)s1	i	i	i	i	nt	nt
OC1CCN(c2cc(-c3ccccc3)nc(-c3cccnc3)n2)CC1	i	i	i	i	nt	nt
Cc1nc(NCCCN2CCOCC2)c2c3c(sc2n1)CCC3	i	i	i	i	nt	nt
CCc1ccc(C(=O)N2CCN(c3ccc(-n4nc(C)c(C)c4C)nn3)CC2)cc1	i	i	i	i	nt	nt
Cc1ccc(OCCN(C)Cc2ccc(OCC(O)CN(C)C)cc2)cc1 (stereo not given)	i	9.9	i	i	i	i
CCN(Cc1ccco1)C(=O)Cn1nc2c(C)cc3ccccc3n2c1=O	i	i	i	i	nt	nt
CNC(=O)C(=O)NCC(c1ccco1)S(=O)(=O)c1ccc(Cl)cc1 (stereo not given)	i	5.2	i	i	i	i
O=C(CCCC(=O)Nc1ccc(Cl)cc1)Nc1ccc(Cl)cc1	i	14	i	i	i	i
CCOC(=O)C1CCCCN1Cc1ccc(O)cc1 (stereo not given)	i	i	i	i	nt	nt
CCn1cc(CCC(=O)NC(C)C)c2ccccc21	i	5.6	i	i	i	i
O=C(COc1ccccc1)n1nc(NCc2ccccc2)nc1NCc1ccccc1	i	8.8	i	i	i	i
CC(C)(C)C1CCC(OC(=O)CCC(=O)N2CCCCC2)CC1 (stereo not given)	i	11	i	i	i	i
CC(C)(C)C(=O)Nc1nnc(SCC(N)=O)s1	i	5.2	i	i	i	i
COc1cc(C(=O)Nc2cc(=O)n(C)c(=O)n2C)cc(OC)c1OC	i	5.7	i	i	i	i
CN1CC(=O)N(CCCC(=O)OCc2ccc(C#N)cc2)C1=O	i	7.7	i	i	i	i
O=C(NCCc1c[nH]c2ccccc12)C12CC3CC(CC(O)(C3)C1)C2	i	7.6	i	i	i	i
CCOC(=O)c1ccc(CNC(=O)CCC2(Cc3ccc4ccccc4c3)CCC(=O)N2)o1 (stereo not given)	i	i	i	i	nt	nt
SMILES	MITF primary	GPR151 ag	TEAD-YAP inh	FBW7 activator	GPR151 confirm	GPR119 counter
COc1cccc(C2=CC(c3ccc(OC)c(OC)c3OC)n3ncnc3N2)c1 (stereo not given)	i	i	i	i	nt	nt
OCCC1CN(Cc2ccc(O)cc2)CCN1CC1CCCCC1 (stereo not given)	i	i	i	i	nt	nt
CCc1nnc(NS(=O)(=O)c2ccc(NC(=O)CN3C(=O)c4ccccc4C3=O)cc2)s1	i	7.4	i	i	i	i
O=C(CSc1ncn[nH]1)Nc1ccc(F)c([N+](=O)[O-])c1	i	i	i	i	nt	nt
COC(=O)c1ccccc1NC(=O)CSc1nnc(-c2ccco2)o1	i	8.3	i	i	i	i
O=C(O)/C=C/C(=O)Nc1cc(Cl)ccc1C(=O)O	i	i	i	i	nt	nt
Cc1ccc(NC(=O)CO/N=C(\N)c2nonc2N)cc1	i	5.9	i	i	i	i
CSc1ncc(Cl)c(C(=O)Nc2ccc(C)c(C)c2)n1	i	9.9	i	i	i	i
COc1cc(/C=C2\NC(=S)NC2=O)ccc1O	i	i	i	i	nt	nt
O=C(OCC(=O)N1CCCc2ccccc21)c1cc(=O)c2ccccc2o1	i	i	i	i	nt	nt
O=C(c1csc(-n2cccc2)n1)N1CCN(c2ccccc2O)CC1	i	i	i	i	nt	nt
COc1ccc(OCC(=O)NCc2ccccc2)cc1	i	i	i	i	nt	nt
FC(F)(F)c1cccc(CNc2ncnc3nc(Nc4ccc(N5CCOCC5)cc4)[nH]c23)c1	i	7.1	i	i	i	i
C=CCNCCOCCOc1cccc(OCC)c1	i	i	i	i	nt	nt
COc1ccc(OC)c(C2=NNC(=NCc3ccc4c(c3)OCO4)SC2)c1	i	5.6	i	i	i	i
CCCCC(=O)NC(c1cccs1)c1ccc2ccccc2c1O (stereo not given)	i	i	i	i	nt	nt
N#Cc1ccc(C(=O)Nc2cccnc2)c(F)c1	i	i	i	i	nt	nt
O=C1C2C3CCC(C3)C2C(=O)N1c1ccc(OS(=O)(=O)c2ccccc2)cc1 (stereo not given)	i	7.6	i	i	i	i
Cc1cccc(C(=O)NNC(=O)/C=C/C(=O)O)c1	i	9.2	i	i	i	i
O=C(N/N=C/c1ccccc1C(F)(F)F)c1cccs1	i	i	i	i	nt	nt
N#Cc1ccccc1CSc1ncnc2sccc12	i	5.1	i	i	i	i
O=C(O)c1c[nH]c2c(Cl)c(Cl)ccc2c1=O	i	i	i	i	nt	nt
COc1ccc(-c2noc(N3CCC(C(=O)O)CC3)n2)cc1	i	i	i	i	nt	nt
COc1ccc(N2C(SC)=NC(=Nc3ccc(C)cc3)C23CCC(C(C)(C)C)CC3)cc1 (stereo not given)	i	i	i	i	nt	nt
CCCOc1cc2oc(=O)cc(C)c2cc1Cl	i	5.4	i	i	i	i
SMILES	MITF primary	GPR151 ag	TEAD-YAP inh	FBW7 activator	GPR151 confirm	GPR119 counter
COc1cc2c(cc1NC(=O)c1ccoc1C)oc1ccccc12	i	5.2	i	i	i	i
CC1CCCC(NCc2c(C(=O)O)n(Cc3ccccc3Cl)c3ccccc23)C1C (stereo not given)	i	i	i	i	nt	nt
COC(=O)c1ccc(NC(=O)c2cc(=O)c(OCc3ccccc3)cn2C)cc1	i	i	i	i	nt	nt
Cc1ccc2c(c1Br)C1(C(=O)N2)C(C#N)=C(N)OC2=C1C(=O)CC(C)C2 (stereo not given)	i	i	i	i	nt	nt
CO[C@H]1COC(=O)C/C=C/[C@H](C)[C@@H](OC)COC(=O)[C@@H](C)COC(=O)C/C=C/[C@@H]1C	i	6.0	nt	i	i	i
COC(=O)c1ccccc1NC(=O)C(C)N(c1ccc(Cl)cc1)S(C)(=O)=O (stereo not given)	i	6.8	i	i	i	i
CC(C)(C)OC(=O)C(Cl)(C(=O)OC(C)(C)C)c1ncc([N+](=O)[O-])cc1[N+](=O)[O-]	i	13.5	55.0	i	i	i
FC(F)(F)c1ccc(Cn2cnc3c(Nc4ccc(N5CCOCC5)cc4)nc(N4CCOCC4)nc32)cc1	i	i	i	i	nt	nt
Nc1cccc(-c2cccc(C(=O)NC3CCN(Cc4ccccc4)CC3)n2)c1	i	5.3	i	i	i	i
O=c1cc(-c2ccc(O)cc2)oc2cc(O[C@@H]3O[C@H](CO)[C@@H](O)[C@H](O)[C@H]3O[C@@H]3OC[C@](O)(CO)[C@H]3O)cc(O)c12	i	8.2	i	i	i	i
